From ChEMBL document CHEMBL4513216, “Probing the Open Global Health Chemical Diversity Library for Multistage-Active Starting Points for Next-Generation Antimalarials” (ACS Infect Dis, 2020)
Screen size: about 69,000 compounds; about 8,600 (12%) showed an effect of 50% or more. The entries come from a sample that favours strong results as a whole.

Tested on: Plasmodium berghei
Test: Screen against P. berghei liver stage (PbLuc), transformed with Luciferase, at 10uM
Type: functional, HepG2
Settings: tested at 10 uM

| Compound | INHIBITION [%] |
| --- | --- |
| Cc1cc(C)n(CC2CCCCN2C(=O)c2ccc(C(N)=O)cc2)n1 (stereo not given) | -10.6 |
| CC(C)C(CNC(=O)Nc1cn[nH]c1)N1CCOCC1 (stereo not given) | 7.67 |
| CC(C)CN(C)Cc1c[nH]nc1-c1ccc(F)cc1F | 11.9 |
| Fc1ccc(CN2CC[C@H]3O[C@@H](COCC4CCOCC4)CC[C@H]32)cc1 | 56.3 |
| CC(C)(C)C(=O)NCC(=O)Nc1cccnc1 | 45.5 |
| Cc1ccccc1N1CCN(c2cc(N(C)C)ncn2)C(C)C1 (stereo not given) | 67.4 |
| CCc1ccc(C(=O)O)cc1S(=O)(=O)Nc1ccc(=O)n(C)c1 | 9.16 |
| O=C(CCCc1ccccc1)N1CCC(Nc2cccnn2)CC1 | -6.44 |
| Cc1nc(N2CCCC2)nc2c1CCN(Cc1ccco1)CC2 | 15.1 |
| COc1cccc(CN2CCC3(CC2)CCN(C(=O)[C@@H]2CCCO2)C3)c1 | -47.9 |
| COCCOc1cccc(C(=O)N2CCCCC2c2nccs2)c1 (stereo not given) | -31.5 |
| Cc1nc2n(n1)CC(NCC(=O)NCCC1=CCCCC1)CC2 (stereo not given) | 40.4 |
| COCC(=O)N1CCCC1(C)c1nc(C)cc(O)n1 (stereo not given) | -33.4 |
| COc1ccc(CNCc2c(C)nc3sc(C)cn23)c(OC)c1OC | 64.6 |
| COc1ncc(CN2CCC3(CCCN(CC4CCCCC4)C3)C2)cn1 (stereo not given) | 6.94 |
| O=S(=O)(NCC1CCN(c2cnccn2)CC1)c1cccs1 | 25.1 |
| O=C(Cc1ccsc1)N1CCC(c2n[nH]c3nccnc23)CC1 | -0.902 |
| COCc1ccccc1NC(=O)[C@@H]1CCCN1C(=O)c1ccco1 | 39.2 |
| COc1c(CNCc2cccc(C(=O)N(C)C)c2)c(C)nn1C | -29.8 |
| CC(C)(C)Cc1nnc(NCc2ccsc2)o1 | 53.4 |
| CN(CC(=O)N1CCC(N(C)c2ccccc2)CC1)c1cnccn1 | 9.9 |
| Cc1ncsc1CNC(=O)N(Cc1ccccc1)CC(C)(C)O | 47.4 |
| COCCn1cc(NC(=O)NC(C)c2ccc(Cl)s2)cn1 (stereo not given) | -6.04 |
| CCC(=O)N1CCN(C(=O)Nc2cccc(N3CCOCC3)c2)CC1 | 23.2 |
| Cc1ccccc1OCC(=O)NCC(c1ccc(N(C)C)cc1)N(C)C (stereo not given) | 27.5 |

| Compound | INHIBITION [%] |
| --- | --- |
| CN(CC(F)(F)F)C(=O)c1ccc(F)c(NS(C)(=O)=O)c1 | -43.5 |
| CC(=O)N1CCC2(CCCN(Cc3ccc(Cl)c(C(F)(F)F)c3)C2)C1 (stereo not given) | 59.7 |
| O=C(C1CC1)N1C[C@H]2CCCN(S(=O)(=O)c3ccc4c(c3)CCC4)[C@H]2C1 | 58.8 |
| Fc1ccc(CNCCn2cccn2)cc1F | 26.9 |
| O=C(NCCCC(=O)N1Cc2ccccc2C1)NCc1nccs1 | 39.7 |
| O=C(O)c1cnc2c(Br)cccc2c1O | 27.5 |
| CCOC(=O)c1cccc(N2CCCC3(CCC(=O)N(C4CC4)C3)C2)n1 (stereo not given) | 28.7 |
| OC1CCN(c2ccnc(NCCc3ccccc3Cl)n2)CC1 | 39.1 |
| CC(=O)Nc1cccc(OCCNC(=O)N(C)Cc2ccco2)c1 | -52.9 |
| NC(=O)N1CC[C@H](O)[C@@H]1Cc1ccccc1 | 46.9 |
| Cn1cnc2c1C(COCc1ccccc1)N(Cc1cccnc1)CC2 (stereo not given) | 8.85 |
| CC1c2ncc(CNC(=O)C3CC3)n2CCN1Cc1ccccn1 (stereo not given) | -88.3 |
| O=C(C[C@@H]1COC[C@H]2CN(Cc3ccccc3)C[C@@H]12)N1CCCC1 | 41.2 |
| CC1(C)COCCN1C(=O)Cc1cc(Cl)c2c(c1)OCCO2 | -117 |
| O=c1[nH]cc(Nc2ccccc2)c(=O)[nH]1 | 43.8 |
| Cc1cc(C)nc(NC2CCCN(CCCc3ccccc3)C2)n1 (stereo not given) | 31.1 |
| CC(C)n1cnnc1C1CCCN(S(=O)(=O)CCCC#N)C1 (stereo not given) | 48.3 |
| CCN(C(=O)Nc1nccs1)C(C)c1cccc(O)c1 (stereo not given) | 71.3 |
| C1=C(c2c[nH]c3ncccc23)CCN(Cc2nnc(C3CC3)o2)C1 | 71.4 |
| Cc1cccc(-c2nc(C)nn2CC(=O)NC(C)C)c1 | 22.3 |
| O=C(NCCCN1CCc2ccccc2C1)c1ccccc1Cl | -7.31 |
| Cc1cc(CN2CC[C@H]3C[C@H](C(=O)N(C)C)O[C@@H]3C2)no1 | 23.9 |
| COc1ccc(S(=O)(=O)NCc2cccnc2N(C)C)cc1F | 58.2 |
| CN(c1ncc(C(=O)Nc2ccccc2)c(N)n1)C1CCCCC1 | 47.2 |
| COc1ccc(CCC(=O)N2CCNCC2C(=O)N2CCCC2)cc1 (stereo not given) | 32.1 |

| Compound | INHIBITION [%] |
| --- | --- |
| Cc1ccc2c(cnn2CCC(=O)NCc2csc(C)n2)c1 | 23.6 |
| COc1ccncc1NCc1ccsc1 | 71.3 |
| CC(NC(=O)NCc1ccccc1F)(C(=O)O)c1ccco1 (stereo not given) | 25.1 |
| Cc1ccc(N2CCCC(NCc3cc(C)on3)C2)nn1 (stereo not given) | 27.4 |
| CN1CCCc2ccc(S(=O)(=O)NC(=O)C3CC=CC3)cc21 | 75.4 |
| Cn1ccc(C(=O)NCc2cccc(Cn3ccnc3)c2)cc1=O | 31.4 |
| CNc1cc(C)nc(C2CN(Cc3cc[nH]n3)CCO2)c1 (stereo not given) | 67.7 |
| Cc1ccc2c(c1)SCC(=O)N2Cc1noc(C2CC2)n1 | -0.578 |
| Cc1csc([C@H]2C[C@H]3CN(Cc4cc(C)on4)CC[C@@H]3O2)n1 | 46.6 |
| Cc1ccc(CC(=O)N2CCOCC2c2ncon2)cc1 (stereo not given) | 19.4 |
| CN1CCN(c2ccc(Cl)cc2NC(=O)c2ccco2)CC1 | 35.1 |
| CC(C)O[C@H]1CN(Cc2cnc3c(-c4ccccc4)cnn3c2)C[C@@H]1O | 8.74 |
| CN(C)C(=O)N1CCc2onc(C(=O)Nc3cccnc3)c2C1 | -40.5 |
| CCNC(=O)[C@@H]1C[C@@H](NC(=O)c2cccn2C)CN1CCCSC | -7.7 |
| Cc1nc(N2CCOCC2)nc2c1CCN(C(=O)N1CCCC1)CC2 | 39.5 |
| CNC(=O)c1nc2c(s1)CCN(C(=O)Cc1ccc(OC)cc1)CC2 | 14.2 |
| CCc1cc(N2CCC(n3cc(C(=O)NC4CC4)nn3)CC2)ncn1 | 89.3 |
| COc1cc(F)c(S(=O)(=O)Nc2cnc(O)cc2C)cc1OC | -3.83 |
| c1ccc(C(NCc2nnc(-c3ccco3)o2)C2CCC2)cc1 (stereo not given) | 50.8 |
| CC1CCN(CC(=O)NC2CCN(C(C)c3ccccc3)CC2)CC1 (stereo not given) | -1.845 |
| Cc1nn(C)c(C)c1C1CCCN1c1ncnc2sccc12 (stereo not given) | 70.5 |
| COCCCN1CC2(CCN(C(=O)c3ccc(=O)n(C)c3)CC2)CC1=O | -14.7 |
| Cc1cc2nc(SCC(=O)N3CCCC3)n(C)c(=O)c2[nH]1 | 19.3 |
| CCOC1CCN(C(=O)Nc2ccc(=O)n(C)c2)CC1 | 33 |
| CN(C)CCNC(=O)C1Cc2nc(-c3ccsc3)sc2N1CC1CC1 (stereo not given) | -16.2 |
